Experimental data from PubChem BioAssay (EPA / NIEHS).
Records with an inconclusive call do not appear. Activity calls are given as the source filed them. Rule for the calls, unless noted: active = hit-call score of the fitted dose curve at least 0.9, where 1 is the maximum; inactive = score below 0.9.

What was measured:
[1] = ATG_TCF_b_cat_CIS: Attagene CIS-FACTORIAL HepG2 Assay for human T-Cell-Factor with beta-catenin (TCF/b-cat) (AID 2282965); conditions: HepG2 TCF/beta-catenin cis-reporter transcription, actives raise or lower the signal
How it was run: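 Endogenous TCF/LEF activity read as reporter transcript level via RT-PCR and capillary electrophoresis fluorescence in transfected HepG2, 24 h exposure; gain or loss of signal fitted against DMSO controls.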

[2] = ATG_TAL_CIS: Attagene CIS-FACTORIAL HepG2 Assay for human TAL Basal Promoter (AID 2282966); conditions: HepG2 Attagene cis-factorial TAL promoter reporter; actives raise or lower the signal;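 note: background control endpoint measuring basal TAL promoter reporter mRNA not a specific factor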
How it was run: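 RT-PCR plus capillary electrophoresis quantifies reporter mRNA induction in transiently transfected HepG2 cells after 24 h chemical treatment. DMSO serves as negative control and baseline for bidirectional fitting.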

[3] = ATG_VDRE_CIS: Attagene CIS-FACTORIAL HepG2 Assay for human Vitamin D Receptor Element (VDRE) (AID 2282968); conditions: HepG2 VDRE cis-reporter transcription, actives raise or lower the signal
How it was run: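 Reporter mRNA induction, quantified by capillary electrophoresis of fluorescently labelled RT-PCR products, was read 24 h after dosing HepG2 cells carrying transiently transfected cis-regulated reporter units; gain or loss relative to DMSO.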

[4] = molecular target: X-box-binding protein 1 (Homo sapiens) (UniProt P17861); assay: ATG_Xbp1_CIS: Attagene CIS-FACTORIAL HepG2 Assay for human X-box Binding Protein 1 (XBP1) (AID 2282972); conditions: HepG2 XBP1 cis-element reporter, Attagene multiplex; actives raise or lower the signal
How it was run: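 HepG2, transient MRTU transfection (cis-promoter driven), 24 h compound exposure. Total RNA → oligo(dT) RT → PCR → 6-FAM labeling → HpaI cut → CE. Bidirectional fit vs DMSO.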

[5] = ATG_M_19_TRANS: Attagene TRANS-FACTORIAL HepG2 Assay for M19 Transcription Factor (Internal Marker) (AID 2282974; active = hit-call score of the fitted dose curve at least 0.9, where 1 is the maximum); conditions: HepG2 Attagene TRANS-FACTORIAL M19 internal marker reporter
How it was run: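 Fluorescence of 6-FAM-labelled reporter cDNA fragments, separated by capillary electrophoresis, served as the readout. These derived from HepG2 cells carrying transfected GAL4-UAS reporter units after 24 h dosing, with DMSO as negative control.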

[6] = molecular target: Oxysterols receptor LXR-alpha (Homo sapiens) (UniProt Q13133); assay: ATG_LXRa_TRANS: Attagene TRANS-FACTORIAL HepG2 Assay for human Liver X Receptor alpha (LXRa) (AID 2282980; active = hit-call score of the fitted dose curve at least 0.9, where 1 is the maximum); conditions: HepG2 Attagene TRANS reporter, LXRa transactivation
How it was run: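 Chemical-induced reporter mRNA measured by RT-PCR with fluorescent labelling and capillary electrophoresis after 24 h dosing of transiently transfected HepG2 cells expressing exogenous NR-Gal4 chimeras; increases scored against DMSO baseline.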

[7] = ATG_M_32_TRANS: Attagene TRANS-FACTORIAL HepG2 Assay for M32 Transcription Factor (Internal Marker) (AID 2282984; active = hit-call score of the fitted dose curve at least 0.9, where 1 is the maximum); conditions: HepG2 Attagene TRANS M32 internal marker reporter
How it was run: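 Measures reporter mRNA induction in human HepG2 liver cells after 24 h chemical treatment. Transcripts from transiently transfected GAL4-UAS reporter units are amplified, fluorescently labelled and sized by capillary electrophoresis; gain of signal relative to DMSO.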

[8] = molecular target: Transcriptional activator Myb (Homo sapiens) (UniProt P10242); assay: ATG_Myb_CIS: Attagene CIS-FACTORIAL HepG2 Assay for human Myeloblastosis (Myb) Proto-Oncogene Transcription Factor (AID 2282986); conditions: HepG2 Attagene CIS-FACTORIAL Myb reporter transcription; actives raise or lower the signal
How it was run: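 Reporter transcript levels, quantified by fluorescent RT-PCR and capillary electrophoresis, serve as the read-out. Transfected HepG2 cells carrying cis-promoter reporter units are dosed for 24 hours, and curves are fitted bidirectionally against DMSO controls.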

[9] = molecular target: Estrogen receptor (Homo sapiens) (UniProt P03372); assay: ATG_ERa_TRANS: Attagene TRANS-FACTORIAL HepG2 Assay for human Estrogen Receptor alpha (ERa) (AID 2282970; active = hit-call score of the fitted dose curve at least 0.9, where 1 is the maximum); conditions: HepG2 Attagene TRANS ERa GAL4 reporter, mRNA
How it was run: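 Cells: HepG2, transiently transfected. Construct: GAL4-UAS reporter units regulated by exogenous NR-Gal4 chimeras. Time: 24 h. Detection: reporter mRNA by RT-PCR, capillary electrophoresis, fluorescence. Baseline: DMSO, upward fitting.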

[10] = ATG_GAL4_TRANS: Attagene TRANS-FACTORIAL HepG2 Assay for GAL4 (Internal Marker) (AID 2282976; active = hit-call score of the fitted dose curve at least 0.9, where 1 is the maximum); conditions: HepG2 Attagene TRANS GAL4 internal marker reporter
How it was run: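 In transfected human HepG2 liver cells dosed 24 h, GAL4 reporter mRNA serves as a baseline marker. Detection by RT-PCR with fluorescent capillary electrophoresis, activity fitted upward relative to DMSO.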

[11] = molecular target: Hepatocyte nuclear factor 4-alpha (Homo sapiens) (UniProt P41235); assay: ATG_HNF4a_TRANS: Attagene TRANS-FACTORIAL HepG2 Assay for human Hepatocyte Nuclear Factor 4 alpha (HNF4a) (AID 2282982; active = hit-call score of the fitted dose curve at least 0.9, where 1 is the maximum); conditions: HepG2 HNF4a transactivation reporter, mRNA readout
How it was run: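 Readout is fluorescent reporter-transcript fragments resolved by capillary electrophoresis after RT-PCR from HepG2 cells dosed for 24 h. Cells carried transfected GAL4-UAS reporter constructs measuring exogenous NR-GAL4 chimera activity; DMSO served as baseline.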

[12] = molecular target: Nuclear receptor subfamily 4 group A member 2 (Homo sapiens) (UniProt P43354); assay: ATG_NURR1_TRANS: Attagene TRANS-FACTORIAL HepG2 Assay for human Nuclear Receptor Related Protein 1 (NURR1) (AID 2282985; active = hit-call score of the fitted dose curve at least 0.9, where 1 is the maximum); conditions: HepG2 Attagene TRANS reporter, mRNA readout
How it was run: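 Transient transfection of HepG2, human liver cells, with multiple GAL4-UAS reporter transcription units. Cells dosed 24 h, RNA isolated, reverse-transcribed, PCR-amplified, FAM-labelled, HpaI-digested, sized by capillary electrophoresis. DMSO served as negative control.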

[13] = molecular target: Estrogen-related receptor gamma (Homo sapiens) (UniProt P62508); assay: ATG_ERRg_TRANS: Attagene TRANS-FACTORIAL HepG2 Assay for human Estrogen-Related Receptor gamma (ERRg) (AID 2282977; active = hit-call score of the fitted dose curve at least 0.9, where 1 is the maximum;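 note: hits increase reporter signal over DMSO so potencies reflect activators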); conditions: HepG2 Attagene TRANS reporter, ERRg transactivation
How it was run: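 HepG2 cells transiently transfected with multiplexed GAL4-UAS reporter units driven by chimeric NR-Gal4 proteins; 24 h exposure. Reporter mRNA quantified by RT-PCR, fluorescent labelling, HpaI digestion and capillary electrophoresis; gain of signal vs DMSO.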

[14] = ATG_M_06_TRANS: Attagene TRANS-FACTORIAL HepG2 Assay for M06 Transcription Factor (Internal Marker) (AID 2282983; active = hit-call score of the fitted dose curve at least 0.9, where 1 is the maximum); conditions: HepG2 Attagene TRANS M06 internal marker reporter
How it was run: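 Cells: HepG2, transient multi-reporter transfection. Exposure: 24 h. Detection: RT-PCR, 6-FAM labelling, HpaI digestion (2 h, 37 °C), capillary electrophoresis. Baseline: DMSO.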

[15] = molecular target: Oxysterols receptor LXR-beta (Homo sapiens) (UniProt P55055); assay: ATG_LXRb_TRANS: Attagene TRANS-FACTORIAL HepG2 Assay for human Liver X Receptor beta (LXRb) (AID 2282981; active = hit-call score of the fitted dose curve at least 0.9, where 1 is the maximum); conditions: HepG2 Attagene TRANS GAL4-LXRb reporter, mRNA
How it was run: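 Transient transfection HepG2 (multiplexed RTUs, GAL4-UAS); NR-Gal4 chimera; 24 h exposure; RNA → RT-PCR → 6-FAM primer extension → HpaI → CE; increase vs DMSO.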

[16] = ATG_TGFb_CIS: Attagene CIS-FACTORIAL HepG2 Assay for human Transforming Growth Factor (TGF) (AID 2282967); conditions: HepG2 Attagene CIS TGFb reporter, mRNA transcription; actives raise or lower the signal
How it was run: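 Readout: fluorescently labeled reporter cDNA fragments resolved by capillary electrophoresis after RT-PCR. Transfected HepG2 cells dosed for 24 h; endogenous TF activity at TGFB1-linked cis element; gain or loss fitted relative to DMSO.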

[17] = molecular target: Nuclear receptor subfamily 1 group I member 3 (Homo sapiens) (UniProt Q14994); assay: ATG_CAR_TRANS: Attagene TRANS-FACTORIAL HepG2 Assay for human Constitutive Androstane Receptor (CAR) (AID 2282969; active = hit-call score of the fitted dose curve at least 0.9, where 1 is the maximum;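 note: activators raise reporter mRNA above DMSO so AC50 marks induction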); conditions: HepG2 Attagene TRANS-FACTORIAL CAR reporter
How it was run: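 Readout is reporter mRNA induction, quantified by fluorescent primer extension and capillary electrophoresis after RT-PCR. Cells were HepG2 transiently carrying chimeric NR-Gal4 constructs with GAL4-UAS reporters, treated for 24 h; activity scored upward from DMSO.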

[18] = molecular target: Glucocorticoid receptor (Homo sapiens) (UniProt P04150); assay: ATG_GR_TRANS: Attagene TRANS-FACTORIAL HepG2 Assay for human Glucocorticoid Receptor (GR) (AID 2282978; active = hit-call score of the fitted dose curve at least 0.9, where 1 is the maximum;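 note: activators score as hits since higher reporter transcript over DMSO is fitted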); conditions: HepG2 Attagene TRANS GR reporter, mRNA transcription
How it was run: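 Fluorescent capillary-electrophoresis quantitation of reporter mRNA is the readout, taken 24 h after dosing human HepG2 cells carrying transiently transfected GAL4-UAS reporter units activated by chimeric NR-GAL4 fusions; activity scored as induction over DMSO.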

[19] = molecular target: Bile acid receptor (Homo sapiens) (UniProt Q96RI1); assay: ATG_FXR_TRANS: Attagene TRANS-FACTORIAL HepG2 Assay for Farnesoid X Receptor (FXR) (AID 2282979; active = hit-call score of the fitted dose curve at least 0.9, where 1 is the maximum;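 note: hits raise reporter mRNA above DMSO so AC50 marks FXR activation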); conditions: HepG2 Attagene TRANS FXR-GAL4 reporter transcription
How it was run: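 Reporter transcripts from transfected HepG2 cells were measured 24 h after dosing, using RT-PCR with capillary electrophoresis of 6-FAM-labelled fragments. The read-out reflects activity of exogenous FXR-Gal4 chimera on GAL4-UAS units, with induction relative to DMSO.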

Measured: AC50

Oxysterols receptor LXR-beta (Homo sapiens), sequence (P55055 whole entry, looked up, the tested form may be a part): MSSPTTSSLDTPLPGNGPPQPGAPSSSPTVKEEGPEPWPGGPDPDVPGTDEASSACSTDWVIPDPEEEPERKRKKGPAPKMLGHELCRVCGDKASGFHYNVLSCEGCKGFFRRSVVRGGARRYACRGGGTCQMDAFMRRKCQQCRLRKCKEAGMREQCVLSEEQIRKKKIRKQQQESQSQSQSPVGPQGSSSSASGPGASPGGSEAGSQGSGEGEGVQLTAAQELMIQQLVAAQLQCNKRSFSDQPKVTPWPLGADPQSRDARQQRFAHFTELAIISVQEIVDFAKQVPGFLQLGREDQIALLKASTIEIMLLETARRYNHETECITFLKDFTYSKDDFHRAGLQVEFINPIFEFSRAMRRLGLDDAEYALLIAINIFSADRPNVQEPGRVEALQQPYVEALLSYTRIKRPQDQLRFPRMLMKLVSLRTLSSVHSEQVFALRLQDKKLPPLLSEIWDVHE
Oxysterols receptor LXR-alpha (Homo sapiens), sequence (Q13133 whole entry, looked up, the tested form may be a part): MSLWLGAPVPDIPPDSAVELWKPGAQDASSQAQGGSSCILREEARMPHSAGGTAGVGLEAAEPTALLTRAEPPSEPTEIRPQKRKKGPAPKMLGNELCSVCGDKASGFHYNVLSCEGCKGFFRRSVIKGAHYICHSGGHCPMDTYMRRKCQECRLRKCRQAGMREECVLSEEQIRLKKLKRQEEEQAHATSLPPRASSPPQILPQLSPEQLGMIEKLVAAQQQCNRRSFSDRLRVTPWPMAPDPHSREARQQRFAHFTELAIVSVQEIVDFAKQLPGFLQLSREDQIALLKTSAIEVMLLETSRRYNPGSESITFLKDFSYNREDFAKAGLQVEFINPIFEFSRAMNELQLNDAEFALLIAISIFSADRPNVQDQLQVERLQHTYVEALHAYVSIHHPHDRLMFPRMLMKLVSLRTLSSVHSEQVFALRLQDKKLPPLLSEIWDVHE
Glucocorticoid receptor (Homo sapiens), sequence (P04150 whole entry, looked up, the tested form may be a part): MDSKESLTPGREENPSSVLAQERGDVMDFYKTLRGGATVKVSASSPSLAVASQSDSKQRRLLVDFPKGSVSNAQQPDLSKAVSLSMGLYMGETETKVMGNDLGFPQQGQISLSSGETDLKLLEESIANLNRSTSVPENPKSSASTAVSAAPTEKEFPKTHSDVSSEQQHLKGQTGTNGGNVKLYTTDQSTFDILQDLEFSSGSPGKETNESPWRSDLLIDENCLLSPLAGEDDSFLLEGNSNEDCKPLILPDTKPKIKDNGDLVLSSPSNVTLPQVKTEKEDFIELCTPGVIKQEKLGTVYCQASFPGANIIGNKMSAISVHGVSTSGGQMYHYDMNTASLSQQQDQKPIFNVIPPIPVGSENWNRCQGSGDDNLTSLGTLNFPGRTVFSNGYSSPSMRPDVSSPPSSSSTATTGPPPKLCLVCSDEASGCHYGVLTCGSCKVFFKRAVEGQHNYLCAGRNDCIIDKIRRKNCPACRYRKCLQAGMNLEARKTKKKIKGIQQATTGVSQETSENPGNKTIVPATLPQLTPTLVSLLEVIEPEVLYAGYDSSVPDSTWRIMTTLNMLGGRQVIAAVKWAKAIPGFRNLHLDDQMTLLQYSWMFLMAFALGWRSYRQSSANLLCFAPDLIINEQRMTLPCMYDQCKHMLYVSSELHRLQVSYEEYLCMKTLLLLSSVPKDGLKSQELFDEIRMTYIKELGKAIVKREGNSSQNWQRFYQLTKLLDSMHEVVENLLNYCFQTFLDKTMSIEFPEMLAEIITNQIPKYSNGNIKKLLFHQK
Hepatocyte nuclear factor 4-alpha (Homo sapiens), sequence (P41235 whole entry, looked up, the tested form may be a part): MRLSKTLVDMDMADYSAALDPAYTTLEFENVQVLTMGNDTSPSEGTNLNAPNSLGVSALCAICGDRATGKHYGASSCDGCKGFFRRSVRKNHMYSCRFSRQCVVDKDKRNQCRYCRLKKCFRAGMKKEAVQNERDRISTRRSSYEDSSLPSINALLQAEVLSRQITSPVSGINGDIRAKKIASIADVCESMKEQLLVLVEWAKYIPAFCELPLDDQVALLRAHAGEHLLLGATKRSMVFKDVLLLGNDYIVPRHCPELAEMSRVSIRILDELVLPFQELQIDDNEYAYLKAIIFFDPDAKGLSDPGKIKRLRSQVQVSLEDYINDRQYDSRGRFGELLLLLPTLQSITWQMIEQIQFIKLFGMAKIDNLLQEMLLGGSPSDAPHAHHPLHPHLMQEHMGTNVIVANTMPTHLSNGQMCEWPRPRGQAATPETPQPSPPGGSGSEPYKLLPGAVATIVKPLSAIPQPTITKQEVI
Transcriptional activator Myb (Homo sapiens), sequence (P10242 whole entry, looked up): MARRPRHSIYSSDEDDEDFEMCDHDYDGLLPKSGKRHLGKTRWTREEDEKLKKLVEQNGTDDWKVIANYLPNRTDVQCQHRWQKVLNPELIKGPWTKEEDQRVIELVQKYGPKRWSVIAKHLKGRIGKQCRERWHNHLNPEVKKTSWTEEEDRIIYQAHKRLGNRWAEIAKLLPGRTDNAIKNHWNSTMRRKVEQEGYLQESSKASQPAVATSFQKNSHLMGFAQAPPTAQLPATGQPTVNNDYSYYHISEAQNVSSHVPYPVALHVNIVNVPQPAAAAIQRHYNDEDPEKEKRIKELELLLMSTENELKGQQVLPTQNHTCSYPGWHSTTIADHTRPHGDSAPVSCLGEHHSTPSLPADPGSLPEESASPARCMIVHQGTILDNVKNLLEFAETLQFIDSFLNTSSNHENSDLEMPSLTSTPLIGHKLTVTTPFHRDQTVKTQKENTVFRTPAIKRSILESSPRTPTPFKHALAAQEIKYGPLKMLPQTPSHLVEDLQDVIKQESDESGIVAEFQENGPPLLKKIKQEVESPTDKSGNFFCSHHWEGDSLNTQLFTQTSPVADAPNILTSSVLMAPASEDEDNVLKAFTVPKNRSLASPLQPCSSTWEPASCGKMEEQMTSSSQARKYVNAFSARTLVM
Estrogen receptor (Homo sapiens), sequence (P03372 whole entry, looked up, the tested form may be a part): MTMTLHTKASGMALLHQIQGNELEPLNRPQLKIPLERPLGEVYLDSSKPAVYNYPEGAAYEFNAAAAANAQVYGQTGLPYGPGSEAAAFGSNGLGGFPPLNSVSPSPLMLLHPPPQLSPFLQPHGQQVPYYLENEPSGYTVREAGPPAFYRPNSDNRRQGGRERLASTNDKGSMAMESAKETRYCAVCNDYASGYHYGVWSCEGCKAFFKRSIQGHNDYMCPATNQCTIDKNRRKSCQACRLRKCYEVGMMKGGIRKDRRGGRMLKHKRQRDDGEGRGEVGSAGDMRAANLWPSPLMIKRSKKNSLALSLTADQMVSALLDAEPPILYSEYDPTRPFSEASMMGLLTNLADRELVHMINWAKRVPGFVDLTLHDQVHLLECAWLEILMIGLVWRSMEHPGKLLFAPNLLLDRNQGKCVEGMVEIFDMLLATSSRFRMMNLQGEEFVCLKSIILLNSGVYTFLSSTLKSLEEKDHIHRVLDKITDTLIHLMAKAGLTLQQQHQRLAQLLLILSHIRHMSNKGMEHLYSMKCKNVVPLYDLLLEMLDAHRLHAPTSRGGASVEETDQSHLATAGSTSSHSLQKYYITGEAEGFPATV
Nuclear receptor subfamily 4 group A member 2 (Homo sapiens), sequence (P43354 whole entry, looked up, the tested form may be a part): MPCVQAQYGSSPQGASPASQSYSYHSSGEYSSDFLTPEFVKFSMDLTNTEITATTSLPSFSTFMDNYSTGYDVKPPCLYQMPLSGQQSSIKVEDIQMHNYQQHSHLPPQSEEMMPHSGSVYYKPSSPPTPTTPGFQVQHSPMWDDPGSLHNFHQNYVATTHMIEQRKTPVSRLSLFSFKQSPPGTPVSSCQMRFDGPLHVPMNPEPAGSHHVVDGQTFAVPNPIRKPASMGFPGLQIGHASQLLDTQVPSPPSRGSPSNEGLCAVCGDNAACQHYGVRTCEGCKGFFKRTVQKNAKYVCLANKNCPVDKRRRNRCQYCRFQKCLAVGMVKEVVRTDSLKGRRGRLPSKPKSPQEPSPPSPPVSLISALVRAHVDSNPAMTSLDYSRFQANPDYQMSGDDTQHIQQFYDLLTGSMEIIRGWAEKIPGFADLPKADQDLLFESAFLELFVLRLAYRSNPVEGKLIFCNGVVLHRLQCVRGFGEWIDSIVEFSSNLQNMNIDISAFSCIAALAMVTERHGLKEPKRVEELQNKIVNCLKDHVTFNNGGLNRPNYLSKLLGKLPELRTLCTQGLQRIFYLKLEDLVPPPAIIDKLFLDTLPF
X-box-binding protein 1 (Homo sapiens), sequence (P17861 whole entry, looked up): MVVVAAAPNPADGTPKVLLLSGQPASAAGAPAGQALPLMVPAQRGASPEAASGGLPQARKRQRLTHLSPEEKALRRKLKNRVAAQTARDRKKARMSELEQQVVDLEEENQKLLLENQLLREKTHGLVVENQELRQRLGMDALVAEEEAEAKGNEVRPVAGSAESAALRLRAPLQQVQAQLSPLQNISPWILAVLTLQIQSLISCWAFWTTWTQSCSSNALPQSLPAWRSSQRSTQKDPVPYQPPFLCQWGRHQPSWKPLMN
Estrogen-related receptor gamma (Homo sapiens), sequence (P62508 whole entry, looked up, the tested form may be a part): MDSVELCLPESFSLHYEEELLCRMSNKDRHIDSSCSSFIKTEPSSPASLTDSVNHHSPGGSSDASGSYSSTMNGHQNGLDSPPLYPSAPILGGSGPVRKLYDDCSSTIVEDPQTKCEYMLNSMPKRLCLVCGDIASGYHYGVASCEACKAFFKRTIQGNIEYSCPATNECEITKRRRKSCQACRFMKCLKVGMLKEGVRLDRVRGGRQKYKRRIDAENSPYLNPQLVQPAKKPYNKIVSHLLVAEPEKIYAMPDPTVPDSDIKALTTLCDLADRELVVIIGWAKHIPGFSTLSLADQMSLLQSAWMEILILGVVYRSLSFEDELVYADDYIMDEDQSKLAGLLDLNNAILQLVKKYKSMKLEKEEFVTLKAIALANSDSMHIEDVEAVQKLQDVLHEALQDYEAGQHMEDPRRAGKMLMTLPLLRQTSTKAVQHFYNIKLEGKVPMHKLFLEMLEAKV

COc1ccc2c(c1)c(CC(=O)O)c(C)n2C(=O)c1ccc(Cl)cc1
inactive: [1] | [2] | [3] | [4] | [5] | [6] | [7] | [8]

c1cc(-c2ccncc2)ccn1
not listed: [7] | [13] | [14] | [15] | [16] | [17] | [18] | [19]
inactive: all other assays above

Cc1cccc(C)c1O
active: [9] 31.9 µM
not listed: [6] | [11] | [15] | [16] | [17] | [18] | [19]
inactive: all other assays above

CCCCCCCC=O
inactive: [1] | [2] | [3] | [4] | [15] | [11] | [14] | [12] | [8]

Cc1ccc(Cl)cc1
not listed: [6] | [10] | [13] | [16] | [17] | [18] | [19]
inactive: all other assays above

O=C(O)Cc1ccccc1Nc1c(Cl)cccc1Cl
inactive: [2] | [4] | [5] | [10] | [7] | [12] | [8]
active: [1] 40.6 µM | [3] 16.2 µM

Oc1ccc2c(c1)OC[C@@H](N1CCC(O)(c3ccc(F)cc3)CC1)[C@H]2O
inactive: [1] | [17] | [4] | [11] | [14] | [12] | [8]
active: [16] 64.6 µM | [3] 30.1 µM

CC(=O)OC/C=C(\C)CCC=C(C)C
inactive: [1] | [16] | [4] | [5] | [18] | [7] | [8]

CC=Cc1ccc(O)c(OC)c1
inactive: [1] | [16] | [4] | [10] | [14] | [12] | [8]

Cc1oc(-c2ccccc2)nc1CCOc1cccc2c1ccn2CCC(=O)O
inactive: [1] | [3] | [4] | [5] | [18] | [15] | [7] | [12] | [8]

COCCOCCOC
inactive: [1] | [3] | [4] | [5] | [10] | [19] | [6] | [15] | [8]

Cc1c(C(=O)O)c(O)cc2c1C(=O)c1c(O)c([C@@H]3O[C@H](CO)[C@@H](O)[C@H](O)[C@H]3O)c(O)c(O)c1C2=O
inactive: [1] | [3] | [4] | [5] | [18] | [19] | [11] | [7] | [12] | [8]

C=CCc1ccc(O)c(OC)c1
active: [1] 176 µM
inactive: [16] | [4] | [5] | [13] | [8]
